According to PubChem BioAssay (Tox21):
Results filed as inconclusive are left out. A call without a number means that no potency is given here. Activity calls are given as the source filed them. Calls follow the shape of the full dose curve.

target: Acetylcholinesterase (Homo sapiens) (UniProt P22303); assay: Acetylcholinesterase (AChE) small molecule antagonists: fluorescence cell-based qHTS assay (AID 1347398); conditions: SH-SY5Y cells; Potency: AChE activity; outcome: AChE activity; series mostly up to 115 µM; also: nearly all actives have a fitted effect of over 50% in size
Sequence (P22303 whole entry, looked up): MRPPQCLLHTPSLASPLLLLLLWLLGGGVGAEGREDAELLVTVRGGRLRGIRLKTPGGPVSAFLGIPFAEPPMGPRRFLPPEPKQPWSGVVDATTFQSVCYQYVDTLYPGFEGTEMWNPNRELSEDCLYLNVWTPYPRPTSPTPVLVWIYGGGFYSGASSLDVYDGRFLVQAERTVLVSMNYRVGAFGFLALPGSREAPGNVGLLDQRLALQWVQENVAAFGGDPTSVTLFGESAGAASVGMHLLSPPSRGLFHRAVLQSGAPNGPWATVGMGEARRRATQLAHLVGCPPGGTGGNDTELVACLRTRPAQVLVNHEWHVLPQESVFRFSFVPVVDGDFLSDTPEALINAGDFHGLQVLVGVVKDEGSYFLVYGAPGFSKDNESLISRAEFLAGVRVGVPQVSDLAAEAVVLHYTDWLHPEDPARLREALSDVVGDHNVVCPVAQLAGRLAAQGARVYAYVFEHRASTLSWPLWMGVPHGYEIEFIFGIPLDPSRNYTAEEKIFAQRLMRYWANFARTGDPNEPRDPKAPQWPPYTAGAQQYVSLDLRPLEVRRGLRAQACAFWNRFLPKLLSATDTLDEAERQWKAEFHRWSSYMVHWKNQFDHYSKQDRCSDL
Method in brief: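 Thiocholine generated from acetylthiocholine by SH-SY5Y cell AChE is detected with Thiolite Green (Ex/Em 490/520 nm) after 40 min at room temperature, following 30 min compound pretreatment at 37 C.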

**Q.** With `N[C@@H](CCC(=O)O)C(=O)O` as the compound, how does the Potency read?
**A.** inactive

**Q.** How did the Potency turn out when `CCCCSCCCC` was run?
**A.** inactive

**Q.** For `CCCCCCCCCCCCCCCCCC(=O)OCC(CC)CCCC` (centres undefined), which Potency is on record?
**A.** inactive

**Q.** With `CCOCCn1c(N2CCCN(C)CC2)nc2ccccc21` as the compound, how does the Potency read?
**A.** inactive

**Q.** Which Potency does the source give for `CC1=C(/C=C/C(C)=C/C=C/C(C)=C/C(=O)O)C(C)(C)CCC1` here?
**A.** inactive

**Q.** With `Cc1ccc(N=Nc2c(O)ccc3ccccc23)c(C)c1` as the compound, how does the Potency read?
**A.** inactive

**Q.** `CCCCCCCCCCCCCCCCBr` was tested. Which activity change, negative = inhibition did it give?
**A.** -0.68% [at 23.8 µM] (inactive)

**Q.** `C=CC(=O)OCCOC1C2CCC1C1CC=CC12` (centres undefined) was tested. Which activity change, negative = inhibition did it give?
**A.** -2.44% [at 23.8 µM] (inactive)

**Q.** For `CCC(C)C=O` (centres undefined), which Potency is on record?
**A.** inactive

**Q.** For `COc1ccc(OC)c(NC(=O)CC(C)=O)c1`, which Potency is on record?
**A.** inactive

**Q.** How did the Potency turn out when `Nc1ccc(C(=O)N2CC3CC(CN(Cc4ccccc4)C3)C2)cc1` was run?
**A.** inactive

**Q.** How did the Potency turn out when `CCCCN1CCCC[C@H]1C(=O)Nc1c(C)cccc1C` was run?
**A.** inactive

**Q.** Which Potency does the source give for `O=C(O)Cc1ccccc1Nc1c(Cl)cccc1Cl` here?
**A.** inactive

**Q.** With `C=CCOC(=O)CCCCCCCC` as the compound, how does the Potency read?
**A.** inactive

**Q.** Which Potency does the source give for `CCCCN(CCCC)C(=S)SSC(=S)N(CCCC)CCCC` here?
**A.** inactive

**Q.** How did the Potency turn out when `C1CCCNCCC1` was run?
**A.** inactive

**Q.** Which Potency does the source give for `O=C(Cl)c1ccccc1[N+](=O)[O-]` here?
**A.** inactive

**Q.** With `C#CCN[C@@H]1CCc2ccccc21` as the compound, how does the outcome read?
**A.** inactive

**Q.** `CCc1cnc(C(=O)O)c(C(=O)O)c1` was tested. Which Potency did it give?
**A.** inactive

**Q.** `C=C/C=C/C=C/CCCCC` was tested. Which activity change, negative = inhibition did it give?
**A.** -10.6% [at 23.8 µM] (inactive)

**Q.** For `Cc1cccc2c1cc1ccc3cccc4ccc2c1c34`, which Potency is on record?
**A.** inactive

**Q.** With `CCC1CCC(CCC(=O)O)C1` (centres undefined) as the compound, how does the Potency read?
**A.** inactive

**Q.** With `CN(C)c1cc(NC(=O)CNC(C)(C)C)c(O)c2c1C[C@H]1C[C@H]3[C@H](N(C)C)C(=O)C(C(N)=O)=C(O)[C@@]3(O)C(=O)C1=C2O` as the compound, how does the Potency read?
**A.** inactive

**Q.** How did the Potency turn out when `CC(C)CCCCCCc1ccc(O)cc1` was run?
**A.** inactive

**Q.** Which Potency does the source give for `CN1CCC(=C2c3ccccc3CCc3cccnc32)CC1` here?
**A.** inactive

**Q.** Which Potency does the source give for `O=[N+]([O-])c1ccc(F)cc1F` here?
**A.** inactive

**Q.** With `CCCCCCCCS` as the compound, how does the Potency read?
**A.** inactive

**Q.** Which Potency does the source give for `CC(=O)OCCC1CCCCC1` here?
**A.** inactive

**Q.** `Cc1ccccc1OCC(=O)O` was tested. Which Potency did it give?
**A.** inactive

**Q.** For `C[C@H]1O[C@H](O[C@H]2[C@H](O)[C@@H](O)[C@@H](O[C@H]3[C@H](O)[C@@H](O)[C@H](O)O[C@@H]3CO)O[C@@H]2CO)[C@H](O)[C@@H](O)[C@@H]1N[C@H]1C=C(CO)[C@@H](O)[C@H](O)[C@H]1O`, which Potency is on record?
**A.** inactive

**Q.** Which Potency does the source give for `COCCCCCCCCOCCC[Si](C)(O[Si](C)(C)C)O[Si](C)(C)C` here?
**A.** inactive

**Q.** For `C=C[Si](C)(C)Cl`, which activity change, negative = inhibition is on record?
**A.** -9.61% [at 10.5 µM] (inactive)

**Q.** Which Potency does the source give for `O=C(/C=C/c1ccc([N+](=O)[O-])cc1)c1ccccc1` here?
**A.** inactive

**Q.** How did the Potency turn out when `CC=C(Cl)Cl` was run?
**A.** inactive

**Q.** For `CN1C(C(=O)Nc2ccccn2)=C(O)c2ccccc2S1(=O)=O`, which Potency is on record?
**A.** inactive

**Q.** With `CCCCC(CC)COS(=O)(=O)O` (centres undefined) as the compound, how does the Potency read?
**A.** inactive

**Q.** With `CN(C)c1cccc(O)c1` as the compound, how does the Potency read?
**A.** inactive

**Q.** `C/C(=C(/OCCOc1ccc(Cl)cc1)c1ccc(Cl)cc1Cl)n1ccnc1` was tested. Which Potency did it give?
**A.** inactive

**Q.** For `CC(C)CCCCCOC(=O)CS`, which Potency is on record?
**A.** inactive
